An excerpt weighted towards active compounds, which were near 4.7% of everything screened.
3CLpro inhibitor – SARS-CoV 3CLpro protease inhibitors, primary screen, biochemical, quenched FRET; Replicase polyprotein 1ab (Severe acute respiratory syndrome coronavirus), P0C6X7; recombinant SARS-CoV 3CLpro, quenched FRET peptide cleavage; inhibition, % at 6 µM; hit rate 0.14% among 290,000; AID 1706, 2009; in the data active = inhibition above about 12%
CCHFV vOTU inh – CCHFV vOTU protease inhibitors, primary screen, biochemical, Pep-AMC substrate, fluorescence | Crimean-Congo hemorrhagic fever virus L polyprotein viral ovarian tumor (vOTU) protease … | hit rate 0.55% among 370,000 | inhibition, % at 11.5 µM | AID 651958, 2012; also: 0% = vehicle wells with enzyme and 100% = no enzyme wells
RecA splice inh – Mtb RecA intein splicing inhibitors, primary screen, biochemical, fluorescence, HTS. Protein RecA (Mycobacterium tuberculosis (strain ATCC 25618 / H37Rv)), P9WHJ3. cell-free RecA intein splicing. inhibition, % (concentration not given with the values). hit rate 0.75% among 290,000. AID 2221, 2009; in the data active = inhibition above about 30%;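 also: 0% = vehicle wells and 100% = reference inhibitor control wells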
Target sequence (P9WHJ3 whole entry, looked up, canonical isoform): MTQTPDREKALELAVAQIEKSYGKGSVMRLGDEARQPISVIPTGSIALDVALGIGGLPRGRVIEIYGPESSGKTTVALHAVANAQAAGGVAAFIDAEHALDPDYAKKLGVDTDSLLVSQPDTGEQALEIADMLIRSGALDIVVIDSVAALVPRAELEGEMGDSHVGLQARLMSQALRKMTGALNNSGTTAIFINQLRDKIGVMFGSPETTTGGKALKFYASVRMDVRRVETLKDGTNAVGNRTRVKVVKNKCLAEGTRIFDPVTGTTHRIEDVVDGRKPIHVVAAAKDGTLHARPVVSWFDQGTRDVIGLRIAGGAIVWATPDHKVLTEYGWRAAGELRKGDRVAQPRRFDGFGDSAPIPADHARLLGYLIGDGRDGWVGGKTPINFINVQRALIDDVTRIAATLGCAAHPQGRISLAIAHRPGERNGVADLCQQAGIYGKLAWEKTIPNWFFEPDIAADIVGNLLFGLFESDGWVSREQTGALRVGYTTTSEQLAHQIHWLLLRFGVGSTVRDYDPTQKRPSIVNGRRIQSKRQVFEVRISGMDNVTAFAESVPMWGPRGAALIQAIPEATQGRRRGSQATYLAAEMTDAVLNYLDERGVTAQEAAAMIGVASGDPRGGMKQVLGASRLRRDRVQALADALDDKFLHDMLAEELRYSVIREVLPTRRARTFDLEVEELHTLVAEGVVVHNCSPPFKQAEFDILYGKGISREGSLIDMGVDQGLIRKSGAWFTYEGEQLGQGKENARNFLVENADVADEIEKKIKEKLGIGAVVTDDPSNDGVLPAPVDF
DUSP3 inh – VHR1 phosphatase inhibitors, primary screen, biochemical, absorbance, uHTS | recombinant VHR phosphatase, pNPP absorbance | inhibition, % at 13.3 µM | hit rate 0.52% among 290,000; in the data active = inhibition above about 50%
GDH-TPI counter – GDH-TPI coupling enzyme inhibitors, primary screen, artefact control for M. tuberculosis FBA inhibitor project, biochemical, absorbance, full deck; AID 588335, 2011; GDH-TPI coupled enzyme counterscreen, NADH absorbance; hit rate 1.2% among 360,000; inhibition, % at 4.8 µM;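 also: 0% = DMSO wells and 100% = wells lacking the enzyme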
Mtb FBA inh – Mtb FBA enzyme inhibitors, primary screen, biochemical, fluorescence, strain H37Rv. AID 588726, 2011. purified M. tuberculosis FBA, fluorescence read-out. Fructose-bisphosphate aldolase (Mycobacterium tuberculosis (strain ATCC 25618 / H37Rv)), …. inhibition, % at 1 µM. hit rate 2.3% among 360,000; in the data active = inhibition above about 27%;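 also: 0% = vehicle and 100% = reference inhibitor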
Starred values were filed as active, the others as inactive; i = inactive; nt = no result given; + = active, no number. Rule as the data show it, unless noted: active = inhibition above about 30%; inactive = the rest.

SMILES	3CLpro inhibitor	CCHFV vOTU inh	RecA splice inh	DUSP3 inh	GDH-TPI counter	Mtb FBA inh
CCN(CC)c1ccc(/C=N/NS(=O)(=O)c2cccc([N+](=O)[O-])c2)cc1	-1	8	-1	-23	28	-3
O=C1c2ccccc2NC(c2cccc(O)c2)N1NS(=O)(=O)c1ccccc1 (stereo unspecified)	3	-29	-3	2	-2	8
COc1ccc(-c2ccc(C(=O)Nc3ccc(C(C)C)cc3)c3occc23)c(C)c1	nt	8	nt	nt	20	1
CCOC(=O)N1CC=C2C(C#N)=C(N)C(C#N)(C#N)[C@H](c3ccsc3)[C@H]2C1	0	-5	9	14	26	5
O=C(COC(=O)c1cccnc1)Nc1ccc(F)cc1	-2	10	3	27	0	1
CN(C)c1oc(-c2ccccc2F)nc1C#N	0	-174	0	-32	22	+
C=CC[C@H](CC(=O)N[C@H](CO)Cc1ccccc1)C(=O)N[C@@H](COC(=O)[C@H](CC=C)CC(=O)OC(C)(C)C)Cc1c[nH]c2ccccc12	nt	11	nt	nt	1	2
COc1ccc(OCC(O)CN2CC(C)OC(C)C2)cc1 (stereo unspecified)	2	5	-4	22	-14	-1
CC(=O)c1ccc(N/N=C(/C(N)=O)C2=NC(C)(C)Cc3ccccc32)cc1	1	11	4	7	35*	-3
Cc1c(C=NNc2ccccc2)[nH]c(=O)[nH]c1=O	nt	10	nt	nt	32*	6
C#CCOCCOCCOCCNc1nc(N2CCN(C(=O)CCCCCCCCCCNC(=O)[C@H](CCCCN)n3cc(C[C@@H](C)CC)nn3)CC2)nc(N2CCN(C(=O)CCCCCCCCCCNC(=O)[C@H](CCCCN)n3cc(C[C@@H](C)CC)nn3)CC2)n1	nt	nt	66*	nt	-8	3
Cc1cc(-c2ccccc2)c2ccc(NC(=O)C(C)(C)C)nc2n1	-1	2	1	18	46*	14
Cc1ccccc1NC(=O)[C@H]1CC(=O)O[C@@H]1c1ccccc1	nt	-7	nt	nt	nt	nt
CN(C)Cc1ccccc1-c1cccc2nccn12	nt	-21	nt	nt	9	142*
CC(=O)C1=C(C)N(Cc2ccc(F)cc2)C(=S)NC1c1ccccc1 (stereo unspecified)	nt	4	nt	nt	nt	nt
CCN(CC)C(=O)C1=C(C)N(Cc2ccc(OC)cc2)C(=O)C(CC(=O)NC2CCCC2)C1 (stereo unspecified)	nt	-3	nt	nt	-15	-1
Cc1ccc(-c2cc(C(=O)N3CCCC3)c3ccccc3n2)s1	1	-305	-2	-6	18	+
CCN1C(=O)C(O)(CC(=O)/C=C/C=C/c2ccccc2)c2ccccc21 (stereo unspecified)	0	13	-2	20	41*	-1
Cc1cccc(-n2c(O)c(C=Nc3ccccc3-c3n[nH]c(=S)[nH]c3=O)c3ccccc3c2=O)n1	0	23	-2	17	37*	5
Cc1nn2c(c1-c1ccccc1)NC1=C(C(=O)CCC1)C2c1ccccc1 (stereo unspecified)	-2	-109	0	17	33*	115*
CC(=O)N1CCC(C(=O)Nc2cc(S(=O)(=O)N3CCCCC3)ccc2C)CC1	nt	2	nt	nt	2	2
O=C1NC[C@@H](CCCCN2C[C@H](Cc3ccc(O)cc3)N(CCc3ccc(O)cc3)C(=O)C2=O)N(CCc2ccc(O)cc2)C1=O	nt	-4	nt	nt	nt	nt
Cc1c(C)c2c(OCC(=O)O)cc3c(c2oc1=O)CCC(C)(C)O3	-4	-251	-5	nt	9	+
Cc1cc(C(=O)N/N=C/C=C/c2ccc3c(c2)OCO3)n[nH]1	-4	9	-1	31	50*	3
COc1ccccc1C(=O)Nc1nnc(-c2ccco2)s1	1	-17	0	2	33*	1
C=CCN1C(=O)/C(=C2/Sc3ccccc3N2CC)SC1=S	4	-3	-5	11	14	-4
Cc1cc(C)c[n+](-c2[nH]c(=O)sc2/C=N/N=C(\[O-])c2cccnc2)c1	2	10	3	16	35*	-2
Cc1cc(=O)oc2c3c(cc(OCC(=O)NCC4CCC(C(=O)O)CC4)c12)OC(C)(C)CC3 (stereo unspecified)	1	-206	5	16	17	+
COc1ccc(/C=C(/NC(=O)c2ccc(Br)o2)C(=O)Nc2cccc(C(=O)O)c2)cc1	nt	20	nt	nt	34*	3
